Test results published in PubChem BioAssay AID1898 (National Center for Advancing Translational Sciences (NCATS), 2009).
The list shows a part of the results. Inconclusive results are not listed. Calls of active or inactive are those of the source. Calls follow the shape of the dose curve; as a rule, active = well fitted curve in the direction sought with a large enough effect; inconclusive = small, poorly fitted or top-dose-only effect, or another doubt; inactive = no such curve, though single readings can be large or run the other way.

assay: Secondary assay for Activators of Human Pyruvate Kinase M2 isoform - Cell Titer Glo cytotoxicity assay; conditions: HeLa viability, CellTiter-Glo ATP luminescence, 24 h; series mostly up to 57.5 µM
Procedure: NIH Chemical Genomics Center [NCGC] Matthew G. Vander Heiden, M.D., Ph.D. [Harvard Medical School, 77 Avenue Louis Pasteur, Boston, MA 02115] MLPCN Grant: 1 R03 MH085679-01 NCGC Assay Overview: We have identified a series of activators of the M2 isoform of human pyruvate kinase. The assay described here examines the cytotoxicity of these compounds by measuring the total ATP content of Hela cells after 24 hrs of exposure to compound.
Assay Protocol: 500 Hela cells/ 4ul in media (DMEM with high glucose, 10% FBS, 1x Pen Strep, 1x NEAA) were dispensed into a white solid 1536-microwell plate with a Thermo Multidrop. The plates were incubated at 37 degrees Celsius for 24 hours. The cells were then treated with compounds using the Kalypsys pin tool, delivering 23 nl of test compounds and the control doxorubicin. The plates were then incubated for an additional 24 hours at 37 degrees C after which 4 ul of Promega Cell-Titer Glo was dispensed using the Thermo Multidrop. The plates were incubated at room temperature for 10 min before reading luminescence on the Perkin Elmer ViewLux with images collected with 2x binning and a 5 sec exposure time.

| Structure (SMILES) | outcome |
| --- | --- |
| CC(=O)c1cc(C#N)c(SCC(=O)Nc2nccs2)nc1C | inactive |
| Cc1cc2c(s1)c1cnn(Cc3c(F)cccc3Cl)c(=O)c1n2C | inactive |
| O=S(=O)(NCCCCCCNS(=O)(=O)c1c(F)cccc1F)c1ccc2c(c1)OCCO2 | inactive |
| CSc1nc2ccc(S(=O)(=O)N3CCc4ccccc43)cc2s1 | inactive |
| Cc1ccc(Cn2ncc3c4sc(C)cc4n(C)c3c2=O)c(C)c1 | inactive |
| O=S(=O)(NC1CCN(S(=O)(=O)c2ccc3c(c2)OCCO3)CC1)c1c(F)cccc1F | inactive |
| O=C(NCc1ccccn1)c1c(O)c2c([nH]c1=O)CCCC2 | inactive |
| CN(C)N=Nc1ccc2nc[nH]c2c1 | inactive |
| O=C(NCc1cccs1)C1CCN(S(=O)(=O)c2ccc3c(c2)OCCO3)CC1 | inactive |
| Cn1c2cc(B(O)O)sc2c2cnn(Cc3ccccc3F)c(=O)c21 | inactive |
| O=C(c1c(F)cccc1F)N1CCN(S(=O)(=O)c2ccc3c(c2)OCCO3)CC1 | inactive |
| O=S(=O)(NCC1CN(S(=O)(=O)c2ccc3c(c2)OCCO3)C1)c1c(F)cccc1F | inactive |
